WRN inhibitor – qHTS for Inhibitors of WRN Helicase; Bifunctional 3'-5' exonuclease/ATP-dependent helicase WRN (Homo sapiens), Q14191; WRN helicase unwinding, fluorescent forked duplex, kinetic; Potency, µM (top dose mostly 114 µM), inactives show top-dose activity change, negative = inhibition, usual class: inhibitors; 0.46% of 360,000 active; AID 651768, 2012; also: potency is read from the fitted curve at half-maximal effect; % is scaled to controls: 0 for no effect and ±100 for the full control effect; nearly all actives have a fitted effect of over 55% in size
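Primary qHTS, 1536-well format. 20 nM WRN + compound, 15 min RT; start with 100 nM forked fluorophore/quencher duplex, 2 mM ATP (final); kinetic read ex 525/em 598 nm.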
Pol eta inh – qHTS for Inhibitors of Polymerase Eta; DNA polymerase eta (Homo sapiens), Q9Y253; recombinant Pol eta, fluorescent DNA replication assay; Potency, µM (titrated, usually from 114 µM), without a hit: at the highest dose activity change, negative = inhibition, hits mostly inhibitors; 1.2% of 390,000 active; AID 588591, 2011; also: potency is read from the fitted curve at half-maximal effect; % is scaled to controls: 0 for no effect and ±100 for the full control effect
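Pol eta (10 nM) was preincubated with compounds for 15 min at room temperature, after which fluorescent replication substrate (50 nM final) was added to start the reaction. Fluorescence was read kinetically at 0 and 10 min.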
POLI inh – qHTS for Inhibitors of Polymerase Iota | Pol iota fluorescent replication assay, 10 min | Potency, µM (doses to about 115 µM), inactives show at the top dose activity, negative = inhibition, actives largely listed as inhibitors | 1% of 390,000 active; also: potency is read from the fitted curve at half-maximal effect
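Pol iota at 10 nM preincubated 15 min with compounds at room temperature; reaction started with fluorescent substrate, 50 nM final. Fluorescence read kinetically at 0 and 10 min; buffer-only wells as negative control.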
Pol beta inh-1 – qHTS Assay for Inhibitors of DNA Polymerase Beta; P06746; Pol beta primer extension/strand displacement, fluorescence kinetic; Potency, µM (highest dose often 114 µM), inactives show top-dose activity change, negative = inhibition, hits mostly inhibitors; 1.3% of 340,000 active; AID 485314, 2010; also: potency is read from the fitted curve at half-maximal effect; % is scaled to controls: 0 for no effect and ±100 for the full control effect
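Pol beta (10 nM) and compounds were preincubated 15 min at room temperature, then 50 nM substrate (final) started primer extension/strand displacement. Reads were taken at 0 and 10 min; concentration-response data were fitted to a four-parameter Hill equation.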
POLK inh – qHTS for Inhibitors of Polymerase Kappa | purified Pol kappa, fluorescent DNA synthesis assay, 10 min | Potency, µM (doses to about 107 µM), for the others: top-dose activity, negative = inhibition, most hits filed as inhibitors | 0.53% of 400,000 active | AID 588579, 2011; also: potency is read from the fitted curve at half-maximal effect; % is scaled to controls: 0 for no effect and ±100 for the full control effect
Target sequence (Q9UBT6 whole entry, looked up): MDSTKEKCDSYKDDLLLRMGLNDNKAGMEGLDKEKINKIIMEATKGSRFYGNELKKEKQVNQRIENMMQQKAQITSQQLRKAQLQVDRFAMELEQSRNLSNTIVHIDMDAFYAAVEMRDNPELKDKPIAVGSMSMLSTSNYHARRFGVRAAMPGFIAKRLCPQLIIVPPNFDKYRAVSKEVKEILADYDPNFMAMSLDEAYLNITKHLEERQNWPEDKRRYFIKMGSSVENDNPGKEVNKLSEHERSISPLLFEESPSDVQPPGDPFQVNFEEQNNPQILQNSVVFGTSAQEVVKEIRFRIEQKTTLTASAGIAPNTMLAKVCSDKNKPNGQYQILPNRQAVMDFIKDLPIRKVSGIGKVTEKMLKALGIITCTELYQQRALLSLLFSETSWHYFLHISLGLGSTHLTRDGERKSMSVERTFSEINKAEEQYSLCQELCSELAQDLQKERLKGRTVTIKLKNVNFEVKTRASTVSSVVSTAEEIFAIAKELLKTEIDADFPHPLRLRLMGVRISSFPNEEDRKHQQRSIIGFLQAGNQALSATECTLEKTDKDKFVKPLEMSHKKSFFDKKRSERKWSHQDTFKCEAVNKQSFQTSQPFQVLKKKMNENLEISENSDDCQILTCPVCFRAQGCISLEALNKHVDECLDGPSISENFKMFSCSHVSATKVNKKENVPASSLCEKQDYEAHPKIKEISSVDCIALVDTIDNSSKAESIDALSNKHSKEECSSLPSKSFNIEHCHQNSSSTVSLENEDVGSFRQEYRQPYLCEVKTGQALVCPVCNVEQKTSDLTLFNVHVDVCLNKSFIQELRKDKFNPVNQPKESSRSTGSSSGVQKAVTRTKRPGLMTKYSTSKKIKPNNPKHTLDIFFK
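Here, compound and 10 nM enzyme are combined for 15 min at room temperature; adding 50 nM substrate (final) starts DNA synthesis, tracked by fluorescence at 0 and 10 min against buffer-only wells.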
FEN1 inh – qHTS Assay for the Inhibitors of Human Flap endonuclease 1 (FEN1). AID 588795, 2011. P39748. 0.35% of 390,000 active. Recombinant FEN1 flap cleavage, fluorescence, 15 min. Potency, µM (highest dose often 114 µM), without a hit: at the top dose activity change, negative = inhibition, hits mostly inhibitors; also: potency is read from the fitted curve at half-maximal effect; % is scaled to controls: 0 for no effect and ±100 for the full control effect; nearly all actives have a fitted effect of over 65% in size
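Quantitative HTS format: each compound was titrated, incubated with 10 nM nuclease for 15 min at room temperature, then challenged with flap substrate at 50 nM final. Signal change over 15 min gave concentration–effect curves.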
Pol beta inh-2 – Inhibitors of DNA Polymerase Beta: Hit validation; AID 540280, 2011; Pol beta primer extension/strand displacement, fluorescence kinetic; 87% of 250 active; Potency, µM, actives largely listed as inhibitors; shares compounds with Pol beta inh-1; calls by dose curve; also: potency is read from the fitted curve at half-maximal effect
Klenow inh – Inhibitors of DNA Polymerase Beta: Hit Validation in Klenow Fragment Assay; shares compounds with Pol beta inh-1; Klenow exo- polymerase counter-screen, fluorescent DNA substrate; AID 540300, 2011; 250 tested, under 10 active; activity change, negative = inhibition, % at 57.1 µM
HIV RT counter – Inhibitors of DNA Polymerase Beta: Hit Validation in HIV-RT Assay | HIV-1 RT polymerase activity, counter-screen | shares compounds with Pol beta inh-1 | activity % (negative = inhibition, positive = activation), % at 57.1 µM | AID 540301, 2011 | 250 tested, under 10 active
POLB inh gel – Inhibitors of DNA Polymerase Beta: Hit Validation in Radiolabeled Extension Assay | 91% of 110 active | shares compounds with Pol beta inh-1 | radiolabeled primer extension gel assay, phosphorimager | AID 540325, 2011 | inhibition, % at 10 µM;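 active = inhibition at 10 µM of 30% or more; inconclusive = no clear call, values can overlap the other calls; inactive = inhibition at 10 µM under 30%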
Numbers without * were called inactive; u = inconclusive; x = no result given; ! = not active in a repeat; [ ] = another dose, or the depositor's remark. This is a sample that favours compounds with a hit; in the whole collection about 2.4% have one here. Unless noted, calls follow the shape of the dose curve; as a rule, active = well fitted curve in the direction sought with a large enough effect; inconclusive = small, poorly fitted or top-dose-only effect, or another doubt; inactive = no such curve, though single readings can be large; an effect the other way counts as inactive or inconclusive.

SMILES | WRN inhibitor | Pol eta inh | POLI inh | Pol beta inh-1 | POLK inh | FEN1 inh | others
Cn1c2ccccc2c(=O)c2cc(C#Cc3cccc(N)c3)ccc21 | -5% | -13% | -11% | x | -18% | -2%
COc1ccc(OCC(=O)OCCN2C(=O)c3ccccc3C2=O)cc1 | -13% | -12% | 5% | 20µM* | -1% | -4% | Pol beta inh-2=32*;Klenow inh=-23;HIV RT counter=-19;POLB inh gel=85*
Cc1ccccc1Nc1nn2c(=O)c3ccc(C(=O)NCC(C)c4ccccc4)cc3nc2s1 (centres undefined) | x | -9% | 20% | 1% | -18% | -12%
N=C1C(c2nc3ccccc3s2)=C(O)CN1NC(=O)c1c[nH]c2ccccc12 | -13% | -20% | u | 13µM* | -22% | -10% | Pol beta inh-2=25*;Klenow inh=-11;HIV RT counter=46;POLB inh gel=52*
C#CCn1c(=NC(=O)c2cccs2)sc2cccc(OC)c21 | -20% | u | u | 20µM* | -12% | -24% | Pol beta inh-2=32*;Klenow inh=-9;HIV RT counter=43;POLB inh gel=77*
COc1cc(NC(=O)c2cccs2)c(C(=O)OCC(=O)NCc2ccco2)cc1OC | u | 10µM* | u | 13µM* | 79µM* | -11% | Pol beta inh-2=32*;Klenow inh=4;HIV RT counter=17
Cc1cc(SCC(=O)c2ccc(O)c(O)c2)nc2ccccc12 | u | 11µM* | 40µM* | 14µM* | 50µM* | -18% | Pol beta inh-2=11*;Klenow inh=-20;HIV RT counter=u
CCN(CC)S(=O)(=O)c1ccc2c(c1)nc(CN(C)C(=O)Nc1ccc(F)cc1)n2C | x | -8% | 10% | -11% | -11%[60.1 µM] | 15%
O=C1C[C@@H](c2ccccc2Cl)N1S(=O)(=O)c1ccccc1[N+](=O)[O-] | x | x | -9% | x | -4% | 14%
O=C(Nc1ccc2nn(-c3ccccc3)nc2c1)c1ccc(Br)o1 | -32% | 79µM* | u | 20µM* | u | -4% | Pol beta inh-2=20*;Klenow inh=-18;HIV RT counter=12
O=C(Nc1cccc(S(=O)(=O)NC2=NCCCCC2)c1)c1cc(-c2ccco2)nc2ccccc12 | u | u | 14µM* | 7.9µM* | 79µM* | -11% | Pol beta inh-2=11*;Klenow inh=-22;HIV RT counter=25
O=C1NC(=O)/C(=C\c2ccc(OCc3cccc(C(=O)O)c3)c(Cl)c2)N1 | -27% | -13% | 81% | -1% | -4% | 4%
O=C(Nc1cc([N+](=O)[O-])ccc1O)c1cccc([N+](=O)[O-])c1 | -2% | -6% | 5% | -17% | -4% | 26%
COC(=O)c1sccc1-c1ccc(C(=O)Nc2cccc(Cl)c2)o1 | u | u | u | 14µM* | -29% | u | Pol beta inh-2=18*;Klenow inh=0;HIV RT counter=31
O=C(O)CN1C(=O)C=CC1=O | -13% | u | x | x | x | x
Cc1ccc(-c2nc3c(c(SCC(=O)N4CCCCC4)n2)Cc2cc(C)ccc2O3)cc1 | x | 1% | 10% | 7% | -15% | -6%
CC(=O)OC[C@H]1O[C@@H](n2ncc(=O)[nH]c2=O)[C@H](OC(C)=O)[C@@H]1OC(C)=O | 4% | -6% | 10% | 3% | -22% | 18%
N#CCC(=O)Nc1ccc(C(=O)OCC(=O)NNC(=O)c2cccs2)cc1 | -27% | u | u | x | -9% | -3%
C=CCn1c(SCc2cc(=O)n3ccsc3n2)nnc1C1CCCCC1 | 4%[11.6 µM] | 79µM* | 25µM* | 20µM* | u | -9% | Pol beta inh-2=u;Klenow inh=-22;HIV RT counter=24;POLB inh gel=87*
COc1cccc2sc(Nc3nnc(-c4ccc(F)cc4)o3)nc12 | -27% | 50µM* | -23% | 13µM* | -22% | -19% | Pol beta inh-2=35*;Klenow inh=-3;HIV RT counter=97;POLB inh gel=85*
CC(C)c1ccc(CNc2n[nH]c(-c3ccco3)n2)cc1 | x | -6% | 1% | -9% | -22% | -1%
Cc1ccc(O)c(C(=O)c2cnn(C(=O)COc3ccc(Cl)cc3)c2)c1 | -17%[57.1 µM] | u | 14% | 5.6µM* | -3% | -10% | Pol beta inh-2=14*;Klenow inh=-13;HIV RT counter=16
Cc1sc(NC(=O)c2sc3nc4c(C)cccc4cc3c2N)c(C#N)c1C | u | 2.8µM* | u | 5µM* | -27% | -22% | Pol beta inh-2=8.9*;Klenow inh=-30;HIV RT counter=2
CCCCCn1c(N)c(-c2nc3ccccc3o2)c2c([N+](=O)[O-])nn(C)c(=O)c21 | -31% | u | -2% | 1.4µM* | -12% | -1% | Pol beta inh-2=11*;Klenow inh=-14;HIV RT counter=8
O=C(Nc1ccc(F)cc1)c1ccc(-n2cnc3cccnc32)cc1 | x | -9% | 8% | -29% | -9% | -5%
SMILES | WRN inhibitor | Pol eta inh | POLI inh | Pol beta inh-1 | POLK inh | FEN1 inh | others
O=C(O)COc1ccc(/C=C/C(=O)c2ccc(C3CCCCC3)cc2)cc1 | u | 40µM* | u | u | -6% | 0%
O=c1cc2nc(-c3ccccc3)nc(SCc3cccc(Br)c3)n2[nH]1 | x | u | -19% | u | -10% | -33%
Cc1ccc(CCC(=O)Nc2ccc(S(N)(=O)=O)cc2)o1 | -16%[57.1 µM] | 14µM* | -16% | -20% | -27% | -6%
CC(C)C(NC(=O)OCc1ccccc1)C(=O)OCC(=O)NCc1ccco1 (centres undefined) | u | 8.9µM* | u | 20µM* | u | -2% | Pol beta inh-2=u;Klenow inh=-20;HIV RT counter=8;POLB inh gel=84*
COc1ccccc1CN1CCCC2(CCN(C(=O)c3cnccn3)CC2)C1 | x | x | x | x | 6%[60.1 µM] | x
CNc1ccc(Br)cc(C(=O)/C=C/c2cc(OC)ccc2OC)c1=O | -9%[11.6 µM] | 14µM* | u | 13µM* | u | u | Pol beta inh-2=28*;Klenow inh=6;HIV RT counter=-24;POLB inh gel=43*
Cc1cccc(OCc2nc(CC(=O)Nc3ccc(C)cc3C)cs2)c1 | x | -1% | 27% | -2% | -13% | -2%
Cc1c(CC(=O)N[C@@H](C)C(=O)O)c(=O)oc2c(C)c3occ(-c4ccccc4)c3cc12 | -23% | 4% | u | -29% | u | -11%
CCn1c(O)c(/C=C/C=C/C=Nc2ccccc2)sc1=S | -27% | -12% | u | 1% | -26% | 12%
Nc1ncnc2c1ncn2[C@H]1O[C@@H](CSCC[C@@H](N)C(=O)O)[C@H](O)[C@@H]1O | x | x | x | x | 7%[19.4 µM] | x
CCOCCc1nn2c(=O)cc(COC(=O)CNC(=O)c3cccc(C)c3)nc2s1 | x | -10% | -5% | -8% | 0% | 2%

Compound activity from PubChem BioAssay.
